Values joined by “and” are separate entries in the source; they are usually repeats but may differ in a detail not shown here. Equal values may be shown once. Inconclusive results are not listed. A call without a number means that no potency is given here. Some compounds were tested as several samples or in several runs, with calls that do not always agree. Active and inactive are the calls of the source. Unless noted, calls follow the shape of the dose curve; as a rule, active = well fitted curve in the direction sought with a large enough effect in the repeat runs; inconclusive = weak or mixed curves; inactive = no such curve, though single readings can be large; an effect the other way counts as inactive or inconclusive.
What was measured:
[1] = A CellTox Green Cytotoxicity Assay to monitor cytotoxicity in HepG2 cells - 8 hour (AID 1224890); also: nearly all actives have a fitted effect of over 45% in size; also: potency is read from the fitted curve at half-maximal effect
In short: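 Continuous culture of HepG2 cells with a membrane-impermeant DNA dye; rising fluorescence marks dead cells. Compound exposure lasted up to 40 h at 37 C, with reads every 8 h from 0 h.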

[2] = qHTS assay to identify small molecule antagonists of the estrogen receptor alpha (ER-alpha) signaling pathway using the BG1 cell line in the presence of 0.1 nM 17-beta-estradiol - cell viability counter screen (AID 1259241); also: nearly all actives have a fitted effect of over 40% in size; also: potency is read from the fitted curve at half-maximal effect
In short: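 Viability in VM7Luc4E2 cells after 22 hr compound exposure under 0.1 nM 17beta-estradiol stimulation, by CellTiter-Fluor.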

[3] = qHTS assay to identify small molecule antagonists of the androgen receptor (AR) signaling pathway using the MDA cell line in the presence of 0.5 nM R1881 - cell viability counter screen (AID 1259242); also: nearly all actives have a fitted effect of over 45% in size; also: potency is read from the fitted curve at half-maximal effect
In short: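 Fluorescence from CellTiter-Fluor, which reports protease activity of live cells, was read 30 min after reagent addition to MDA-kb2 cells that had been incubated 16 hr with compound and 0.5 nM R1881.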

[4] = qHTS assay to identify small molecule phospholipidosis (PLD) inducers (AID 1259344; active = well fitted curve in the direction sought with a large enough effect; an effect the other way counts as inactive or inconclusive)
In short: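 HepG2 cells on collagen I, attached 4 h at 37 C, were co-treated with compound and LipidTOX Red dye for 24 h at 37 C, then fixed with paraformaldehyde plus Hoechst 33342 and imaged by high-content microscopy for phospholipid accumulation.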

[5] = qHTS assay to identify small molecule HDAC inhibitors (AID 1259364); also: nearly all actives have a fitted effect of over 45% in size; also: potency is read from the fitted curve at half-maximal effect
In short: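 Endogenous HDAC class I/II activity was measured in wild-type HCT-116 cells by HDAC-Glo luminescence after 2 h compound treatment.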

[6] = qHTS assay to identify small molecule HDAC inhibitors - cell viability counter screen (AID 1259365); also: nearly all actives have a fitted effect of over 50% in size; also: potency is read from the fitted curve at half-maximal effect
In short: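 Cytotoxicity was gauged in wild-type HCT-116 cells after a brief 2hr treatment with DMSO-dissolved compounds at 37C and 5% CO2, using CellTiter-Glo luminescence developed for 30min at room temperature.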

[7] = qHTS assay to identify small molecule agonists of the sonic hedgehog signaling (Shh) pathway - cell viability counter screen (AID 1259366); also: nearly all actives have a fitted effect of over 50% in size; also: potency is read from the fitted curve at half-maximal effect
In short: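 Stable Gli1-Luc NIH/3T3 clone, 2,000 cells/well. Compound exposure 24hr at 37C. Read-out: CellTiter-Fluor fluorescence.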

[8] = molecular target: Androgen receptor (Homo sapiens) (UniProt P10275); assay: qHTS assay to identify small molecule antagonists of the androgen receptor (AR) signaling pathway using the MDA cell line in the presence of 0.5 nM R1881 (AID 1259243); also: nearly all actives have a fitted effect of over 50% in size; also: potency is read from the fitted curve at half-maximal effect
In short: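 Inhibition of R1881 (0.5 nM final) induced reporter signal was measured in human MDA-kb2 cells; note the MMTV promoter also responds to GR. Exposure lasted 16 hr at 37C.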

[9] = qHTS assay to identify small molecule antagonists of the sonic hedgehog signaling (Shh) pathway - cell viability counter screen (AID 1259367); also: nearly all actives have a fitted effect of over 55% in size
In short: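 NIH/3T3-derived Gli1-Luc reporter cells (2,000 per well) rested 4 hr at 37 C, then received DMSO compounds plus conditioned medium. After 23 hr of treatment, CellTiter-Fluor was added for 1 hr at 37C and fluorescence read.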

[10] = molecular target: Estrogen receptor (Homo sapiens) (UniProt P03372); assay: qHTS assay to identify small molecule antagonists of the estrogen receptor alpha (ER-alpha) signaling pathway using the BG1 cell line in the presence of 0.1 nM 17-beta-estradiol (AID 1259244); also: nearly all actives have a fitted effect of over 50% in size; also: potency is read from the fitted curve at half-maximal effect
In short: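 Quantitative high-throughput screen in VM7Luc4E2 cells: compound plus 0.1 nM E2 (final), 22 h, 37C, 5% CO2; ONE-Glo added, 30 min room temperature, luminescence measured.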

Chain of Androgen receptor (Homo sapiens) (P10275 whole entry, looked up): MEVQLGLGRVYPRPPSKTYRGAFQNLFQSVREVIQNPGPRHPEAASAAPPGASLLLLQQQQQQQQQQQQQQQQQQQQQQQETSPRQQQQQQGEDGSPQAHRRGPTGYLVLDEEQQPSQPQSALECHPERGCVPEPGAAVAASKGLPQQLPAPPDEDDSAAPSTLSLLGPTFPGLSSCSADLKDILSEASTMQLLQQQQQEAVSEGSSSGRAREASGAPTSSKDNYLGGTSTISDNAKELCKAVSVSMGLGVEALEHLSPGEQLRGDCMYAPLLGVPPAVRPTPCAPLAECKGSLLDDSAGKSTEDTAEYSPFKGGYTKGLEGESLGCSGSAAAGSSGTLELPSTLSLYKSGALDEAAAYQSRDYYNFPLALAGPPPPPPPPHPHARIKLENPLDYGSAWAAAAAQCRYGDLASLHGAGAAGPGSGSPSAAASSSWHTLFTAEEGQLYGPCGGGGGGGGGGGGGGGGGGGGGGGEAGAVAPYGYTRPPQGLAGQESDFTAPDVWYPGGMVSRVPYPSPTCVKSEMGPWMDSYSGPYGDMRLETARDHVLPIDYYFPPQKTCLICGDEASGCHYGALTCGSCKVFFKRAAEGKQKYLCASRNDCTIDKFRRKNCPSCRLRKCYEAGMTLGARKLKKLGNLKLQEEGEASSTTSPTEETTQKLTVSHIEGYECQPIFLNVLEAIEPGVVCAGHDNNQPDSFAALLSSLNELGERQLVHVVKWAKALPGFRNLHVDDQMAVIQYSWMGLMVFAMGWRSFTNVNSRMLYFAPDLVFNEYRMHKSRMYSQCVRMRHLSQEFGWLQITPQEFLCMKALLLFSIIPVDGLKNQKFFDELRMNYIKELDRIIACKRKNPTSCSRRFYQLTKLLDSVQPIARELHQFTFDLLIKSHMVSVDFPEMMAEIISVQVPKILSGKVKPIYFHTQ
Chain of Estrogen receptor (Homo sapiens) (P03372 whole entry, looked up): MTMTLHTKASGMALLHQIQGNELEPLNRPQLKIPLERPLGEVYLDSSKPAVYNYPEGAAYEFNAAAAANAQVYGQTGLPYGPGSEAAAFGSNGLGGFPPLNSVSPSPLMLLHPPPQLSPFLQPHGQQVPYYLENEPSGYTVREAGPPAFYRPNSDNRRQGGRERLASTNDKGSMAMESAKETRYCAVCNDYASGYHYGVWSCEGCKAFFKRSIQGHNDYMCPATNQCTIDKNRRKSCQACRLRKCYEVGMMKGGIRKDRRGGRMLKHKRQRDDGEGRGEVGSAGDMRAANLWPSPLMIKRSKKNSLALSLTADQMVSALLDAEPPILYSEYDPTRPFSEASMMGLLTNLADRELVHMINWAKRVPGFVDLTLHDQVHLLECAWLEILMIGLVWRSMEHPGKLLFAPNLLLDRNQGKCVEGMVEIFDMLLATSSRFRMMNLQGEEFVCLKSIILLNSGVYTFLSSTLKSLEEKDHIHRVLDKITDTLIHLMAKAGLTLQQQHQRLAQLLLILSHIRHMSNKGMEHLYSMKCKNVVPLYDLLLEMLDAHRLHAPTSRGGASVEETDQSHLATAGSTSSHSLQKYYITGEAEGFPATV

Compound | Potency [1] | Potency [2] | Potency [3] | Potency [4] | Potency [5] | Potency [6] | Potency [7] | Potency [8] | Potency [9] | PLD induction [4] | Potency [10]
O=S1(=O)OC(c2ccc(O)cc2)(c2ccc(O)cc2)c2ccccc21 | inactive | 30.6 µM (active) and 21.7 µM (active) and 8.41 µM (active) | 27.3 µM (active) and 19.3 µM (active) and 10.6 µM (active) | inactive | inactive | inactive | 27.3 µM (active) and 11.9 µM (active) |  |  |  | 
CCOC(N)=O | inactive | inactive | inactive | inactive | inactive | inactive | inactive |  |  |  | 
C[C@](N)(Cc1ccc(O)c(O)c1)C(=O)O | inactive | inactive | inactive | inactive | inactive | inactive | inactive |  |  |  | 
CC(=O)Nc1c(I)c(NC(C)=O)c(I)c(C(=O)O)c1I | inactive | inactive | inactive | inactive | inactive | inactive | inactive |  |  |  | 
NS(=O)(=O)c1cc2c(cc1Cl)NCNS2(=O)=O | inactive | inactive | inactive | inactive | inactive | inactive | inactive |  |  |  | 
CCCCCCCCCCCC[N+](C)(C)Cc1ccccc1 | 53.9 µM (active) and 47.4 µM (active) and 23.9 µM (active) | inactive | 47.6 µM (active) and 37.4 µM (active) and 13.3 µM (active) | inactive | inactive | inactive | 53.4 µM (active) and 52.8 µM (active) and 16.8 µM (active) |  |  |  | 
CN(C)CCOC(c1ccccc1)c1ccccc1 | inactive | inactive | inactive | inactive | inactive | inactive | inactive | inactive | inactive |  | 
Oc1ccccc1 | inactive | inactive | inactive |  | inactive | inactive | inactive |  |  | 0.811% [at 7.66 µM] (inactive) | 
CC(C)c1c(C(=O)Nc2ccccc2)c(-c2ccccc2)c(-c2ccc(F)cc2)n1CC[C@@H](O)C[C@@H](O)CC(=O)O | inactive | inactive | inactive | inactive | inactive | inactive | inactive |  |  |  | 
O=C1O[C@H]([C@@H](O)CO)C(O)=C1O | inactive | inactive | inactive | inactive | inactive | inactive | inactive |  |  |  | 
Cc1c(C(=O)O)c(O)cc2c1C(=O)c1c(O)c([C@@H]3O[C@H](CO)[C@@H](O)[C@H](O)[C@H]3O)c(O)c(O)c1C2=O | inactive | 33.5 µM (active) and 21.7 µM (active) | 37.6 µM (active) and 27.3 µM (active) | inactive | inactive | 27.3 µM (active) and inactive | 26.6 µM (active) and 27.3 µM (active) |  |  |  | 
COc1ccc(C(Cl)=C(c2ccc(OC)cc2)c2ccc(OC)cc2)cc1 | inactive | inactive | inactive | inactive | inactive | inactive | inactive |  |  |  | 
CCCCC1(COC(=O)CCC(=O)O)C(=O)N(c2ccccc2)N(c2ccccc2)C1=O | inactive | inactive | inactive | inactive | inactive | inactive | inactive | inactive |  |  | inactive
CCCCCCCCCCCCCCCC[N+](C)(C)Cc1ccccc1 | 63.6 µM (active) and 35.3 µM (active) and 26.8 µM (active) | inactive | 50.1 µM (active) and 55.5 µM (active) and 26.6 µM (active) | inactive | inactive | inactive | 70.8 µM (active) and 35 µM (active) |  | inactive |  | 63.1 µM (active) and 55.5 µM (active)
C=C1CC[C@H](O)C/C1=C\C=C1/CCC[C@]2(C)[C@@H]([C@H](C)CCCC(C)C)CC[C@@H]12 | inactive | inactive | inactive | inactive | inactive | inactive |  |  |  |  | 
C/C=C/C=C/C(=O)O | inactive | inactive | inactive | inactive | inactive | inactive | inactive |  |  |  | 
CCOc1ccc(NC(C)=O)cc1 | inactive | inactive | inactive | inactive | inactive | inactive | inactive | inactive | inactive |  | 
CCc1nc(N)nc(N)c1-c1ccc(Cl)cc1 | inactive | inactive | inactive | inactive | inactive | inactive | inactive |  |  |  | 
CCCCCCc1ccc(O)cc1O | inactive and 49 µM (active) | inactive | inactive | inactive | inactive | inactive | 48.7 µM (active) and 61.1 µM (active) and inactive | 43.4 µM (active) and 48.6 µM (active) and 23.7 µM (active) |  |  | 
CN(C)C(=O)Nc1ccc(Cl)c(Cl)c1 | inactive | inactive | inactive | inactive | inactive | inactive | inactive | 30.5 µM (active) and 27.3 µM (active) and 23.7 µM (active) |  |  | 
CCCCOC(=O)c1ccc(O)cc1 | inactive | inactive | inactive | inactive | 27.6 µM (active) and 30.6 µM (active) | inactive | inactive | inactive | inactive |  | 

Compound | Potency [1] | Potency [2] | Potency [3] | Potency [4] | Potency [5] | Potency [6] | Potency [7] | Potency [8] | Potency [9] | PLD induction [4] | Potency [10]
CN1CCc2cccc3c2[C@H]1Cc1ccc(O)c(O)c1-3 | inactive | 49.1 µM (active) and 20.4 µM (active) | 55 µM (active) and 22.8 µM (active) | inactive | inactive | inactive | 27.6 µM (active) and 22.8 µM (active) |  |  |  | 
O=C1OC2(c3ccccc31)c1cc(Br)c(O)c(Br)c1Oc1c2cc(Br)c(O)c1Br | 5.58 µM (active) and 14.2 µM (active) and 21.3 µM (active) | 7.81 µM (active) and 22.3 µM (active) and 11.9 µM (active) | 4.93 µM (active) and 25 µM (active) and 10.6 µM (active) | inactive | inactive | inactive | inactive |  |  |  | 
CCN(CC)C(=O)c1cccc(C)c1 | inactive | inactive | inactive | inactive | inactive | inactive | inactive |  |  |  | 
Cc1cc(C)nc(NS(=O)(=O)c2ccc(N)cc2)n1 | inactive | inactive | inactive | inactive | inactive | inactive | inactive |  |  |  | 
C1CCC(C(CC2CCCCN2)C2CCCCC2)CC1 (centres undefined) | 23.9 µM (active) | inactive | 26.6 µM (active) | inactive | inactive | inactive | 13.3 µM (active) |  |  |  | 
COc1ccc2c(c1)c(CC(=O)O)c(C)n2C(=O)c1ccc(Cl)cc1 | inactive | inactive | inactive |  | inactive | inactive | inactive | inactive | inactive | 14.5% [at 7.66 µM] (inactive) | 
Nc1c2c(nc3ccccc13)CCCC2 | inactive | inactive | inactive |  | inactive | inactive | inactive |  |  |  | inactive
CC(=O)CCC(=O)O | inactive | inactive | inactive | inactive | inactive | inactive | inactive |  |  |  | 
CN(C)CCOC(C)(c1ccccc1)c1ccccn1 (centres undefined) | inactive | inactive | inactive | inactive | inactive | inactive | inactive |  | inactive |  | 
CCCCCCCC(=O)OCC(COC(=O)CCCCCCC)OC(=O)CCCCCCC | inactive | inactive | inactive | inactive | inactive | inactive | inactive |  |  |  | 
NC(CO)(CO)CO | inactive | inactive | inactive | inactive | inactive | inactive | inactive |  | inactive |  | 
CNNCc1ccc(C(=O)NC(C)C)cc1 | inactive | inactive | inactive | inactive | inactive | inactive | inactive |  | inactive |  | 
CN1[C@@H]2CC(OC(=O)[C@H](CO)c3ccccc3)C[C@H]1[C@@H]1O[C@@H]12 (some centres undefined) | inactive | inactive | inactive | inactive | inactive | inactive | inactive |  | inactive |  | 
CCCCNC(=O)NS(=O)(=O)c1ccc(C)cc1 | inactive | inactive | inactive | inactive | inactive | inactive | inactive |  | inactive |  | 
CS(=O)(=O)OCCCCOS(C)(=O)=O | inactive | inactive | inactive | inactive | inactive | inactive | inactive |  | inactive |  | 
NC(=O)c1cccnc1 | inactive | inactive | inactive | inactive | inactive | inactive | inactive |  |  |  | 
C1=CC2C3C=CC(C3)C2C1 (centres undefined) | inactive | inactive | inactive |  | inactive | inactive | inactive |  | inactive | -3.38% [at 3.15 µM] (inactive) | 
COc1ccc(CN(CCN(C)C)c2ccccn2)cc1 | inactive | inactive | inactive | inactive | inactive | inactive | inactive |  |  |  | 
O=C1c2c(O)cccc2Cc2cccc(O)c21 | inactive | inactive | inactive | inactive | inactive | inactive | inactive |  | inactive |  | 
O=C1NC(=O)C(c2ccccc2)(c2ccccc2)N1 | inactive and 23.9 µM (active) | inactive | inactive | inactive | inactive | inactive | inactive |  | inactive |  | 

Reference: PubChem BioAssay (Tox21)
